Screens as filed in PubChem.
UBC13 inh: UBC13 polyubiquitin chain formation inhibitors, primary screen, biochemical, TR-FRET, uHTS | Ubiquitin-conjugating enzyme E2 N (Homo sapiens), P61088 | inhibition, % at 20 µM | 330,000 tested, 0.47% active; in the data active = inhibition above about 45%, passing the limit was not always enough; inconclusive = no clear call, values can overlap the other calls
dFosB act: activators of delta FosB homodimer, primary screen, biochemical, fluorescence polarization, TAMRA-CDK5 oligo, single point; activation, % at 25 µM; purified delta FosB; percent of positive-control signal above neutral wells; AID 493131, 2011; 340,000 tested, 0.99% active; Protein FosB (Mus musculus), P13346;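 active = mean activation above about 17%, with every replicate also reaching it, limit read from the data, passing the limit was not always enough; inconclusive = only one of the two conditions met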
Target sequence (P13346 whole entry, looked up): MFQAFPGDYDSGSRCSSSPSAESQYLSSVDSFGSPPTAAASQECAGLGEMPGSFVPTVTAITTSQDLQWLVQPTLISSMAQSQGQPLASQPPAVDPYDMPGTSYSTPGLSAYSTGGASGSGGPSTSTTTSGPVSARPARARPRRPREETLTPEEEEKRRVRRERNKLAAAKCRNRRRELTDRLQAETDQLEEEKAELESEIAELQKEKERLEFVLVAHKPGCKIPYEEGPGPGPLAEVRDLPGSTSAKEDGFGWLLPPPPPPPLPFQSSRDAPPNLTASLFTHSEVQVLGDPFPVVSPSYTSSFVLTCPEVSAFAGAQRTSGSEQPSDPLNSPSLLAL
Yeast superoxide: reduction of superoxide in aged yeast, primary screen, HTS; superoxide response (% of plate mean), % at 10 µM; AID 2690, 2010; S. cerevisiae aged cells, superoxide DHE fluorescence; stronger effect = lower value; 330,000 tested, 0.18% active;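 active = superoxide response under a set limit, about three screen SD below normal, cut at about 65% in these data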;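 note: yeast aged for seven days with compound at 30 °C before DHE staining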
NALP1 yeast inh: NALP1 inflammasome inhibitors in reconstituted yeast, colorimetric, S. cerevisiae, triplicate retest. S. cerevisiae NALP1/ASC/caspase-1 growth, X-gal OD620, 72 h. inhibition, % at 10 µM. 280,000 tested, 0.61% active. AID 2071, 2009; in the data active = inhibition mostly above about 24%, no sharp cut-off; inactive = mostly below about 32%
NR3A LBD binder: binders of NR3A ligand-binding domain, primary screen, biophysical, differential scanning fluorimetry, uHTS; NR3A LBD differential scanning fluorimetry, Tm shift; 0% = protein alone, 100% = glycine-bound protein; AID 1259313, 2017; 340,000 tested, 2.5% active; Glutamate receptor ionotropic, NMDA 3A (GRIN3A) ligand-binding domain; Tm shift relative to glycine control, % at 25 µM;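 active = melting temperature shift of at least 10% of the positive control shift, at one fixed dose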
A number is an active result; n = inactive; u = inconclusive; x = not tested or not shown. This is a sample that favours compounds with a hit; in the whole collection about 4.3% have one here.

SMILES	UBC13 inh	dFosB act	Yeast superoxide	NALP1 yeast inh	NR3A LBD binder
Cc1cc(NC(=O)CSc2nc3ccccc3c(=O)n2Cc2ccccc2)no1	n	n	n	n	n
COc1cc(C2NC(=S)NC(C)=C2C(=O)Nc2ccc(C)cc2)ccc1O (stereo not given)	n	n	n	n	n
COc1cc(NC(=O)c2ccnc(N)c2)cc(C(=O)Nc2cccc(C(F)(F)F)c2)c1	n	n	n	x	13
Cn1c(=O)c2c(ncn2CC(=O)OCC(=O)Nc2cc(Cl)ccc2C#N)n(C)c1=O	n	n	n	x	n
CC(C)(C)c1ccc(CSc2nnc(-c3ccccn3)n2Cc2ccco2)cc1	n	n	n	n	20.0
O=C(NCCCn1ccnc1)c1cc2cc([N+](=O)[O-])ccc2oc1=O	n	n	n	n	n
COc1ccc(NCc2ccc([N+](=O)[O-])s2)cc1	n	n	n	62	n
O=C(COC(=O)/C=C/c1cccs1)Nc1nc(-c2ccccc2)cs1	n	n	n	63.1	n
NC(=O)c1ccccc1NC(=O)Nc1cccc(Cl)c1	n	n	n	x	28
COc1ccc(/C=N/N=C2/NC(=O)C(CC(=O)NC(N)=O)S2)cc1 (stereo not given)	n	19	n	n	n
CC(C)[C@H](NC(=O)c1cccc(CN(Cc2ccccc2)C(=O)c2ccccc2)c1)C(=O)O	n	n	n	x	n
NS(=O)(=O)c1ccc(NC(=O)/C=C/c2ccc3c(c2)OCO3)cc1	n	u	n	n	12
CC1(C)CC(=O)C(C=NCCN2CCN(C(=O)CCl)CC2)=C(O)C1	n	n	n	x	n
COc1ccc(C(C)=O)cc1CSc1nc2cc(C(=O)O)ccc2c(=O)n1Cc1ccccc1	n	n	n	n	n
Cc1cc(C)c2c(=O)cc(C(F)F)oc2c1	n	n	n	n	n
CC1CCCN(S(=O)(=O)c2ccc(NC(=O)CN3CCCCC3)cc2)C1 (stereo not given)	n	n	n	n	n
O=C(CSc1c2c(nc3cc(Cl)ccc13)CCCC2)NCCN1CCOCC1	n	n	n	n	n
CCc1cc2c3c(c(=O)oc2cc1OCC(=O)OC)CCCC3	n	n	n	n	n
O=C(Cc1ccccc1)NNC1CC(=O)N(c2ccc(Cl)cc2)C1=O (stereo not given)	n	n	n	n	n
CCN(CC)c1ccc(S(=O)(=O)Nc2cc(Cl)ccc2Cl)cc1NC(=S)NC(=O)C1CCCC1	n	n	n	n	14
COCCOC(=O)/C(=C/c1ccc(OC(=O)c2ccccc2)cc1)C(C)=O	n	n	n	61.3	n
CCN(CC)c1ccc(C(=C2C=CC(=[N+](CC)CC)C=C2)c2ccc(N(CC)CC)cc2)cc1	x	n	x	x	351
O=C(COc1ccc(Br)cc1Br)NNC(=O)c1cccs1	n	n	n	n	n
NS(=O)(=O)c1ccc(NC(=O)COc2ncnc3c2cnn3-c2ccccc2)cc1	n	21.2	n	n	n
CC(=O)Nc1ccc(S(=O)(=O)NCC2CCC(C(=O)NCCCN(C)Cc3ccccc3)CC2)cc1 (stereo not given)	n	n	n	n	15
SMILES	UBC13 inh	dFosB act	Yeast superoxide	NALP1 yeast inh	NR3A LBD binder
O=C(CN1C(=O)S/C(=C\c2ccccc2)C1=O)Nc1cc([N+](=O)[O-])ccc1O	n	n	n	n	23
Cc1[nH]n(-c2ccccc2)c(=O)c1C=Nc1ccc2[nH]c(=O)[nH]c2c1	n	n	n	n	33
COC(=O)c1ccc(NC(CC(C)C)C(=O)OC)c([N+](=O)[O-])c1 (stereo not given)	n	n	n	n	n
O=C(N/N=C/c1ccncc1)c1cccs1	n	n	n	n	n
O=[N+]([O-])c1nn(-c2ccc3c(c2)OCCO3)n(O)c1=NCc1ccc(F)cc1	n	n	n	n	13.0
COc1cc(C2C3=C(Nc4nc(N)[nH]c(=O)c42)c2ccccc2C3=O)ccc1O (stereo not given)	n	43	n	x	n
CN(C(=O)COC(=O)c1ccc(Cl)s1)C1(C#N)CCCCC1	n	n	x	x	n
